Compound activity as filed in PubChem BioAssay.
Rows were chosen to be rich in hits. Some 1.2% of all compounds tested hit in one or more screens of this group.
RGS8-Gao: modulates binding of RGS8 to human Galphao; response (percent of control binding), % at 10 µM; 0.34% of 220,000 active; multiplexed bead flow cytometry; actives lie on both sides; P09471; in the data active = response below about 60% or above about 140%; inactive = in between;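 also: Galphao activated as the GDP aluminium fluoride complex binding bead-coupled RGS8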
Target sequence (P09471 whole entry, looked up): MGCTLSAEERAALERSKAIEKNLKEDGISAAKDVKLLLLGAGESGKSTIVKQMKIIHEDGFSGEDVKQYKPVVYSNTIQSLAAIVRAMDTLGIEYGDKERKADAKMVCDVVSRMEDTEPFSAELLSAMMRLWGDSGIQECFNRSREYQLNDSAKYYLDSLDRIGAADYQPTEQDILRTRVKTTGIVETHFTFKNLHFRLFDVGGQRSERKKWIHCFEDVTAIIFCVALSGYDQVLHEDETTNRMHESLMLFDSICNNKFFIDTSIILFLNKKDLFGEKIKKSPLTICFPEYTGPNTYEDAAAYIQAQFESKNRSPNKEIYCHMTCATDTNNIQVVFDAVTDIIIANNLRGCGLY
RGS4-Gao reg: human RGS4-Galphao interaction regulation | P09471 | binding response (% of control), % at 10 µM | 0.33% of 220,000 active | Multiplexed bead flow cytometry, RGS4-Galphao binding; actives lie on both sides; in the data active = binding response below about 49% or above about 150%; inactive = in between;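 also: fluorescent Galphao activated with aluminum fluoride binding bead-coupled RGS4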
Avidin fluor: compound fluoresces at 488/530 nm on avidin beads | compound fluorescence 488/530 nm, flow cytometry; hits give high values | fluorescence (KMESF) at 10 µM | 0.38% of 220,000 active | AID 1775; in the data active = fluorescence above about 47
RGS16-Gao HTS: RGS16-Galphao interaction regulator (human); O15492+P09471; bead-based flow cytometry RGS16-Galphao binding, fluorescence; actives lie on both sides; binding response (% of control), % at 10 µM; 0.38% of 220,000 active; AID 1441;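 also: Galphao activated by GDP with aluminum fluoride before binding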
RGS7-Gao reg: regulators of human RGS7-Galphao interaction. Multiplexed bead flow cytometry, RGS7-Galphao binding; actives lie on both sides. binding response (% of control), % at 10 µM. 0.35% of 220,000 active. AID 1439; in the data active = binding response below about 49% or above about 150%;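 also: fluorescent Galphao held in activated GDP-AlF4 state binding bead-coupled RGS7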
GSH bead fluor: compound fluoresces at 488/530 nm on GSH beads; GSH beads flow cytometry, compound fluorescence 488/530 nm; hits give high values; fluorescence (KMESF) at 10 µM; 0.25% of 190,000 active; AID 1776; in the data active = fluorescence above about 89;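 also: glutathione beads carrying GST-tagged Bcl family fusion proteins plus one bare bead set; values are compound well signal with DMSO vehicle wells as background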
RGS4-Gao HTS: regulators of human RGS4-Galphao interaction | multiplexed bead flow cytometry, RGS–Galpha-o binding | 99% of 1,600 active | AID 1504 | shares compounds with RGS16-Gao HTS | RGS4–Galpha-o binding response, % at 10 µM;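 also: fluorescently labeled Galpha-o bound to GDP with aluminium fluoride binding biotinylated RGS beads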
Avidin counter: interferes with biotinylated probe binding to avidin beads. shares compounds with RGS16-Gao HTS. streptavidin beads, fluorescein-biotin binding, flow cytometry. inhibition, % at 10 µM. 1,700 tested, under 10 active. AID 1783;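 active = inhibition above 50%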;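 also: median green fluorescence of gated singlet beads compared with DMSO control wells; 0% = DMSO wells and 100% = complete loss of bead fluorescence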
RGS8-Gao confirm: RGS8-Galphao interaction regulation, single point confirmation; bead-based flow cytometry RGS8-Galphao binding, fluorescence; actives lie on both sides; shares compounds with RGS16-Gao HTS; 3% of 1,700 active; binding response (% of control), % at 10 µM; in the data active = binding response below about 72% or above about 130%; inactive = in between;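 also: Galphao activated as GDP AlF4 complex before binding bead RGS8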
RGS7-Gao single: RGS7-Galphao interaction regulation, single point confirmation; shares compounds with RGS16-Gao HTS; 7.8% of 1,700 active; response (percent of control binding), % at 10 µM; bead-based flow cytometry RGS7-Galphao binding; actives lie on both sides; in the data active = response below about 75% or above about 130%; inactive = in between;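 also: fluorescent Galphao activated with GDP and aluminum fluoride binding bead-coupled RGS7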
RGS16-Gao conf: confirmation of regulators of human RGS16-Galphao interaction; bead-based flow cytometry, RGS16-Galphao binding; actives lie on both sides; response (% of control binding), % at 10 µM; 4% of 1,700 active; shares compounds with RGS16-Gao HTS; AID 1838; in the data active = response below about 74% or above about 130%; inactive = in between;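 also: Galphao activated as the GDP aluminium fluoride complex binding bead-coupled RGS16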
RGS4-Gao single: RGS4-Galphao interaction regulation, single point confirmation; 4% of 1,700 active; shares compounds with RGS16-Gao HTS; RGS4-Galphao binding, multiplexed bead flow cytometry; actives lie on both sides; binding response (% of control), % at 10 µM; in the data active = binding response below about 74% or above about 130%; inactive = in between
RGS19-Gao single: confirmation of regulators of human RGS19-Galphao interaction; bead-based flow cytometry RGS19-Galphao binding; actives lie on both sides; AID 1841; response (percent of control binding), % at 10 µM; 5% of 1,700 active; shares compounds with RGS16-Gao HTS; in the data active = response below about 50% or above about 160%; inactive = in between;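 also: 100% = no compound control and 0% = blank background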
Numbers without * were called inactive; [ ] = dose if it differs, or a comment. Unless noted, no rule for the calls is given here.

CC(CNCC1CCCO1)COc1ccccc1 (stereo not drawn) was read as RGS8-Gao 122.8, RGS4-Gao reg 112.6, Avidin fluor 3, RGS16-Gao HTS 174.7, RGS7-Gao reg 108.2 and GSH bead fluor 35.
`Cc1ccc(S(=O)(=O)CC(=O)Nc2ccc(F)c(F)c2F)cc1` gave RGS8-Gao 9.2*, RGS4-Gao reg -12.1*, Avidin fluor -2, RGS16-Gao HTS -6.7*, RGS7-Gao reg inconclusive, Avidin counter -1.0, RGS8-Gao confirm 100.7, RGS7-Gao single 101.5, RGS16-Gao conf 99.5, RGS4-Gao single 101.4 and RGS19-Gao single 97.4.
COc1cccc(/C=N/NC(=O)c2ccccc2)c1OS(=O)(=O)c1ccccc1 was read as RGS8-Gao 75.0, RGS4-Gao reg 91.0, Avidin fluor 9, RGS16-Gao HTS 25.0*, RGS7-Gao reg 89.0, GSH bead fluor 7, RGS4-Gao HTS 91.0*, Avidin counter -1.2, RGS8-Gao confirm 101.4, RGS7-Gao single 100.5, RGS16-Gao conf 96.8, RGS4-Gao single 100.2 and RGS19-Gao single 100.1.
`Cc1ccc(C(=O)C(OC(=O)CCC(=O)Nc2cccc(C)c2)c2ccccc2)cc1` (stereo not drawn) gave RGS8-Gao 98.5, RGS4-Gao reg 96.4, Avidin fluor 34, RGS16-Gao HTS 99.3, RGS7-Gao reg 98.4 and GSH bead fluor 20.
For Cc1ccc(-n2c(N)c(C(=O)N3CCOCC3)sc2=S)cc1 the results were RGS8-Gao 145.9*[activator], RGS4-Gao reg 120.0, Avidin fluor 13, RGS16-Gao HTS 228.3, RGS7-Gao reg 119.5, GSH bead fluor 21 and RGS4-Gao HTS 120.0*.
CCOc1ccccc1NS(=O)(=O)N(C)C was read as RGS8-Gao 64.7, RGS4-Gao reg 11.0*, Avidin fluor 6, RGS16-Gao HTS -852.6, RGS7-Gao reg 61.5, GSH bead fluor 15, Avidin counter -0.8, RGS8-Gao confirm 99.9, RGS7-Gao single 96.1, RGS16-Gao conf 97.8, RGS4-Gao single 94.2 and RGS19-Gao single 102.4.
For COc1ccc2[nH]c(=O)c(COC(=O)c3cccs3)cc2c1 the results were RGS8-Gao 22.5*, RGS4-Gao reg 20.9*, Avidin fluor -2, RGS16-Gao HTS 14.4, RGS7-Gao reg 20.4*, GSH bead fluor 10, Avidin counter -2.1, RGS8-Gao confirm 100.7, RGS7-Gao single 91.6, RGS16-Gao conf 98.0, RGS4-Gao single 101.2 and RGS19-Gao single 84.4.
